# Sampled rows, rich in hits. Any-hit rate of the full collection: about 21%.
# DT40 TDP1 no CPT = qHTS for Inhibitors of human tyrosyl-DNA phosphodiesterase 1 (TDP1): qHTS in cells in absence of CPT; DT40 Tdp1-/- hTDP1 cells, no CPT, ATP luminescence, 48 h; actives 15% (n = 420,000); Potency, µM (doses to about 46.2 µM), without a hit: top-dose activity change, negative = growth inhibition, usual class: inhibitors; further: potency means the concentration at half of the fitted maximal effect; nearly all actives have a fitted effect of over 55% in size
#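 Growth kinetics read by CellTiter-Glo luminescence after ≥48 hr at 37 °C. Cells: DT40 Tdp1-/- stably carrying human TDP1, 400 per well, compound exposure in the absence of CPT (DMSO vehicle).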
# Gal4-VP16 FLuc = Gal4-VP16 reporter inhibition counter-screen | AID 2546 | actives 3.5% (n = 310,000) | Drosophila S2 Gal4-VP16 UAS-luciferase, luminescence, 20 h | Potency, µM (series often up to 53.6 µM), for inactives: at the top dose activity, negative = inhibition, most hits filed as inhibitors;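 further: Gal4-VP16 expression switched on by copper sulfate through the metallothionein promoter; potency means the concentration at half of the fitted maximal effect; nearly all actives have a fitted effect of over 50% in size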
# ELG1 repair inh = ELG1-dependent DNA repair inhibition | AID 504467 | actives 2.3% (n = 330,000) | HEK293T ELG1-luciferase reporter, luminescence, 16 h; DNA damage induced by 5-fluorouridine | Potency, µM (titrated, usually from 46.1 µM), for the others: top-dose activity change, negative = inhibition, hits mostly inhibitors; further: potency means the concentration at half of the fitted maximal effect; nearly all actives have a fitted effect of over 55% in size
#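 Step one: seed 2,000 cells per well. Step two: pin-transfer compound or DMSO alongside 5-fluorouridine. Step three: incubate 16 hr, 37 °C, 5% CO2. Step four: add ONE-Glo, wait 30 min, read luminescence.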
# IL-1B inflam inh = blocks inflammasome-driven IL-1 beta release; activity change, % at 57.5 µM; THP-1 LPS/ATP IL-1B secretion, AlphaLISA, 16 h; active compounds read low; AID 743279; actives 4.7% (n = 360,000); in the data active means activity change below about -50%; inconclusive means mostly about -30% to -49%
#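 Secreted IL-1B measured by AlphaLISA bead assay after 16 h compound exposure of THP-1 cells; compounds (final up to 57.5 uM) added 1 h before LPS (250 ng/mL) and ATP (1.25 mM) stimulation; lower signal means less secretion.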
# DT40 TDP1 CPT = growth inhibition of DT40 Tdp1-/-;hTDP1 cells with camptothecin (screen for TDP1 inhibitors); chicken DT40 Tdp1-/-;hTDP1 cells + 20 nM CPT, ATP luminescence, 48 h; Potency, µM (top dose mostly 46.2 µM), for the others: at the highest dose activity change, negative = growth inhibition, usual class: inhibitors; AID 686979; actives 12% (n = 420,000); further: potency means the concentration at half of the fitted maximal effect; nearly all actives have a fitted effect of over 55% in size
#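 Cell growth measured by CellTiter-Glo luminescence after a minimum 48 h, 37 C compound exposure with 20 nM CPT in Tdp1-knockout DT40 cells stably expressing hTDP1, seeded 400/well; qHTS titration format.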
# RORgamma inh = ROR gamma (mouse) transcription inhibition; P51450; Drosophila S2 Gal4-RORgamma UAS-luciferase reporter, 20 h; Potency, µM (doses to about 53.6 µM), for the others: at the highest dose activity change, negative = inhibition, actives largely listed as inhibitors; actives 5.4% (n = 310,000); further: potency means the concentration at half of the fitted maximal effect; nearly all actives have a fitted effect of over 60% in size
# Target sequence (P51450 whole entry, looked up, the tested form may be a part): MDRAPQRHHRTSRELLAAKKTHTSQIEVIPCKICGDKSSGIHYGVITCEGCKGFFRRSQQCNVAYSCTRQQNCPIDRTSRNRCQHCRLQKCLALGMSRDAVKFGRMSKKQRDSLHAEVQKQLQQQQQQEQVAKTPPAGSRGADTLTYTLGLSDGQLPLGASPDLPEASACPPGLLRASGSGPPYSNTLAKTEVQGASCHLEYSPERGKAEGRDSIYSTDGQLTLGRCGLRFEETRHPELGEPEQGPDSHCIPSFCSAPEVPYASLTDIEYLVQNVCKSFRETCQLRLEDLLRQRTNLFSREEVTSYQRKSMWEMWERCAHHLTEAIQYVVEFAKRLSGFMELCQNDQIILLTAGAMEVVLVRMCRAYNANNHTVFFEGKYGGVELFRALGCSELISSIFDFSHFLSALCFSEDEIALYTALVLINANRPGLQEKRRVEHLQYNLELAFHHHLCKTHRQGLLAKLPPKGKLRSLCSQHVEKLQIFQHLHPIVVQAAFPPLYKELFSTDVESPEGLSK
#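 Read-out: Photinus luciferase luminescence; inhibitors lower reporter signal. Insect Schneider cells with Gal4-ROR gamma fusion under metallothionein promoter, UAS reporter; 700 uM final copper sulfate induction, 20 hr, ambient temperature.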
# Starred values were filed as active, the others as inactive; i = inactive; ? = inconclusive; . = not tested or not shown; [ ] = dose if it differs, or a comment. Unless noted, the call rests on the fitted dose curve; in most records, active means well fitted curve in the direction sought with a large enough effect; inconclusive means small, poorly fitted or top-dose-only effect, or another doubt; inactive means no such curve, though single readings can be large; an effect the other way counts as inactive or inconclusive. On the % scale 0 is the no-effect control and ±100 the full control effect.
SMILES,DT40 TDP1 no CPT,Gal4-VP16 FLuc,ELG1 repair inh,IL-1B inflam inh,DT40 TDP1 CPT,RORgamma inh
COc1ccc(NC(=O)C2=C(C)Nc3nc(SCc4ccccc4C)nn3C2c2cc(OC)c(O)c(OC)c2)cc1 (stereo unspecified),-0.7%,.,.,.,-2.4%,.
C/C(=N/NC(=O)c1cc(-c2ccccc2)nc2c(Cl)cccc12)c1cccnc1,-27.8%,11.2µM*,?,-0.8,10.1%,17.8µM*
COc1ccc(-c2cc(C(=O)N(C)Cc3cccc(OC)c3OC)c3ccccc3n2)cc1OC,14.6µM*,-4.8%,13µM*,-10.1,20.6µM*,15.4%
COc1ccc(C(=O)c2sc(Nc3cccc(OC)c3)c(C(=O)Nc3cccc(C)c3C)c2N)cc1,10.3µM*,4.3%,?,68.2,18.4µM*,22.3%
O=[N+]([O-])c1nn(-c2ccccc2)n(O)c1=NCCc1ccccc1,14.6µM*,-15.8%,?,-5.4,6.51µM*,-32.1%
CC(=O)c1cccc(NC(=O)CSc2nnc3ccc(-c4ccc(Br)cc4)nn23)c1,-5.3%,.,.,.,3.5%,.
CCOCCCN(C)C1CCN(C(=O)c2oc3ccccc3c2NC(=O)c2ccc(F)cc2)CC1,-8.7%,4.1%,1.4%,-2.1,?,-23.6%
CCN(CC)S(=O)(=O)c1cccc(-c2nnc(SC(C)C#N)n2Cc2ccccc2)c1 (stereo unspecified),18.4µM*,-10.7%,?,-18.9,14.6µM*,?
CCOc1ccc(-c2cc(C(=O)N/N=C/c3cccnc3)c3ccccc3n2)cc1,1.84µM*,?,?,23.3,2.31µM*,?
COc1ccccc1C1CC(=O)Nc2cc3c(cc21)OCCO3 (stereo unspecified),5.17µM*,11.2µM*,9.2%,42.0,5.17µM*,-14.1%
COc1ccccc1CC(=O)Nc1cccc(C(=O)Nc2nccs2)c1,?,-2.7%,16.4µM*,0.0,?,-25.1%
Cc1[nH]c2ccccc2c1/C=N/NC(=O)c1cc(C(C)C)[nH]n1,?,1.7%,?,-0.6,-16.4%,-2.3%
COc1ccc(/C=N/OCC(=O)OCC(=O)N(C)c2ccccc2)cc1,1.8%,.,17.3%,9.1,-0.7%,.
CN(C)CCCNc1nc2cc(-c3cncnc3)sc2c(=O)n1C,-27.4%,.,.,-0.7,-29.3%,.
O=C1N/C(=C\c2ccc(O)cc2)C(O)=C1C=NCc1ccccc1,?,?,?,3.9,-13.3%,3.98µM*
CCc1cc2c(=O)c(-c3cnn(-c4ccccc4)c3)c(C)oc2cc1OCC(=O)Nc1ccc(F)c(F)c1,9.2µM*,-3.9%,-19.4%,0.0,14.6µM*,-4.6%
CN1CCCC1CCNc1ccc2sc3ccccc3c(=O)c2c1 (stereo unspecified),?,.,.,-65.8*,?,.
CCCNC(=O)CN1CCN(c2cc3ccccc3c(Cl)n2)CC1,16.4µM*,4.2%,-29.8%,-20.5,?,-7.0%
COc1ccc(C(C)(C)C)cc1NC(=O)COC(=O)CSCc1c(C)noc1C,0.3%,.,5.5%,-15.9,-0.7%,.
COc1ccc(C(=O)NC(=S)Nc2cc3oc4ccccc4c3cc2OC)cc1,?,7.9%,5.5%,21.4,-25.1%,?
CCOc1ccc(-c2cc(N)n(S(=O)(=O)c3ccc(OC)cc3)n2)cc1,?,3.0%,-19.5%,-8.2,?,1.8%
O=C1NC[C@H](CCCCN2C[C@H](Cc3ccccc3)N(CC3CCCCC3)C(=O)C2=O)N(CC2CCCCC2)C1=O,29.1µM*,.,.,-76.5*,?,.
COc1cc(OC)cc(C(=O)NC(=S)Nc2cc3oc4ccccc4c3cc2OC)c1,9.3%,?,-4.0%,8.7,-16.4%,1.41µM*
CC(C)NC(=O)N(C)C[C@H]1OCCCC[C@@H](C)Oc2ccc(N(C)C)cc2C(=O)N([C@H](C)CO)C[C@@H]1C,?,.,.,0.0,?,.
COc1ccc(NC(=S)Nc2ccc(S(=O)(=O)N3CCOCC3)cc2)c(OC)c1,-19.8%,2.9%,23.1µM*,13.9,4.7%,-23.5%
SMILES,DT40 TDP1 no CPT,Gal4-VP16 FLuc,ELG1 repair inh,IL-1B inflam inh,DT40 TDP1 CPT,RORgamma inh
COc1cc(-c2nn3c(COc4ccccc4)nnc3s2)cc(OC)c1OC,-25.7%,-4.2%,?,41.6,-13.0%,-2.4%[10 µM]
CC(=O)c1c(N2CCCC2)[nH]c(-c2ccccc2)nc1=S,?,7.94µM*,-1.3%,-14.6,?,5.62µM*
Cc1ccc(NC(=O)CSc2nc3c(c(=O)[nH]2)CCC3)c(C)c1,18.4%,-5.3%,0.8%,12.8,-11.7%,-10.5%
CCOC(=O)c1ccccc1NC(=O)Cn1c(=O)n(-c2ccc(CC)cc2)c(=O)c2c(C)c(C(=O)N(C)C)sc21,11.6µM*,.,.,.,8.2µM*,.
COc1ccc(-c2nc(CSCC(=O)N3CCN(c4ccccc4F)CC3)c(C)o2)cc1,8.2µM*,.,.,.,16.4µM*,.
COc1cc(OC)nc(Nc2nc(C(C)N)cs2)n1 (stereo unspecified),?,.,.,-1.8,?,.
COc1ccc(CCNC(=O)c2ccc3nc(-c4ccco4)c(-c4ccco4)nc3c2)cc1OC,20.6µM*,4.0%,?,-52.8*,20.6µM*,6.3%
COc1ccc(Cc2nc3ccc(C(=O)NCCc4ccc(Cl)cc4)cc3o2)cc1,?,.,.,.,-28.7%,.
Cc1ccc(CN2CC(C(=O)NCC(=O)Nc3c(C)cccc3C)CC2=O)cc1 (stereo unspecified),-0.2%,.,13.8%,6.8,17.7%,.
CCOc1ccccc1C=NN=Cc1ccccc1O,-23.8%,.,.,17.1,-16.6%,.
CN(CC(=O)Nc1ccc(F)cc1)C(=O)COC(=O)c1nc(Cl)ccc1Cl,-4.2%,.,.,12.1,-1.9%,.
CCc1sc(C(=O)Nc2ccc(NC(C)=O)cc2)cc1C,-18.8%,18.4%,?,?,0.3%,?
CC1(C(=O)NC2CCN(Cc3ccccc3)CC2)CCN1CCc1ccccc1 (stereo unspecified),?,.,.,-4.9,29.1µM*,.
CC(C)c1ccc(NC(=O)c2cn(C3CCCC3)c(=O)c3c2c2ccccc2n3C)cc1,-27.5%,.,.,.,-25.7%,.
COc1cc(/C=N/NC(=O)C23CC4CC(CC(C4)C2)C3)cc(Br)c1O,-29.6%,4.4%,0.9%,19.0,22.3%,7.9%
Cc1c(C(=O)Nc2cc(S(=O)(=O)N3CCOCC3)ccc2N2CCOCC2)oc2ccccc12,?,-2.5%,16.4µM*,-8.5,18.4µM*,13.0%
Cc1ccccc1CS(=O)(=O)c1cnc2ccccc2n1,29.1µM*,17.1%,?,-119.4*,?,-34.6%
COc1ccc(Cc2nc3ccc(C(=O)NCCc4ccccn4)cc3o2)cc1OC,-19.5%,-1.2%,-21.5%,-7.0,-19.8%,33.3%
CCCC(=O)NC(c1ccco1)c1c(O)ccc2ccccc12 (stereo unspecified),?,10.6%[0.365 µM],0.1%,9.6,?,0.7%
CCOC(=O)c1ccc(S(=O)(=O)N2CCN(CC(=O)NC(=O)NC3CCCCC3)CC2)cc1,4.5%,-5.4%,?,-51.6*,-20.3%,?
COCC1CCCCN1C(=O)c1ccc2nc(Cc3ccc(OC)c(OC)c3)oc2c1 (stereo unspecified),?,-14.4%,-13.7%,77.2,11.6µM*,?

# Screening data (PubChem)
